Only some compounds are listed: those with a hit (about 12% of all), similar ones and a draw of the others.
Shiga toxin inh = A qHTS for Small Molecule Inhibitors of Shiga Toxin | 9.2% of 290,000 active | inhibition, % at 38.7 µM | Vero cells, Shiga toxin protein synthesis inhibition reporter; in the data active = inhibition mostly above about 28%, no sharp cut-off; inactive = mostly below about 43%; note: 0% is about no effect
MARV entry inh = qHTS for inhibitors of binding or entry into cells for Marburg Virus; Marburg virus pseudotyped entry inhibition, cell reporter; Potency, µM (top dose mostly 37.8 µM), inactives show at the highest dose activity change, negative = inhibition, actives largely listed as inhibitors; 1.8% of 300,000 active; AID 540276, 2011; calls by dose curve; tested in HEK293 cells; note: potency is the fitted concentration of half-maximal effect; % is set by controls: 0 for no effect and ±100 for the full control effect
CHX counter = Cycloheximide Counterscreen for Small Molecule Inhibitors of Shiga Toxin | cell reporter, cycloheximide protein synthesis inhibition counterscreen | 12% of 300,000 active | max response, %; in the data active = max response mostly above about 13%, no sharp cut-off; inactive = mostly below about 14%; note: read at 38.3 µM for the half of the compounds with a filed dose; 0% is about no effect
LASV entry inh = qHTS for Inhibitors of binding or entry into cells for Lassa Virus; Lassa virus pseudotype entry inhibition, cell reporter; Potency, µM (titrated, usually from 37.9 µM), for inactives: at the top dose activity change, negative = inhibition, actives largely listed as inhibitors; 1.2% of 300,000 active; calls by dose curve; tested in HEK293 cells; note: potency is the fitted concentration of half-maximal effect; % is set by controls: 0 for no effect and ±100 for the full control effect; nearly all actives have a fitted effect of over 50% in size
Active calls of the source: *; ? = inconclusive; . = no result given; [ ] = remark or other dose.

SMILES	Shiga toxin inh	MARV entry inh	CHX counter	LASV entry inh
COC(=O)CSc1nnc(CNc2ccc(Cl)cc2)n1-c1ccccc1	-1	22%	-1	0%
Cc1ccc(NC(=O)CSc2nnc(C3CC3)n2CC2CCCO2)cc1C (centres undefined)	8	-19%[46.1 µM]	-2	-12%
Cn1nccc1C(=O)OCC(=O)Nc1ccccc1Cl	5	11%[46.1 µM]	10	16%[46.1 µM]
Cc1cc(=O)[nH]c(N/N=C/c2ccc(C)o2)n1	-8	6%	1	2%
CCOc1nc2cnccc2n(CC(=O)Nc2ccc(C)c(C)c2)c1=O	17	.	-10	.
COc1cc(OC)c(C(=O)OCC(=O)NC2CCCCCCC2)cc1OC	.	1%	.	0%
O=C(NCc1nc2cccnc2n1Cc1ccc(F)cc1)c1ccccc1C(F)(F)F	.	.	.	6%[46.1 µM]
O=C(O)CCCCCN1C(=O)C(O)=C(C(=O)/C=C/c2ccccc2)C1c1ccccc1[N+](=O)[O-] (centres undefined)	41	12%[46.1 µM]	14*	7%
COc1ccc(-c2nc(CS(=O)CC(=O)NC3CCCC3)c(C)o2)cc1OC (centres undefined)	12	.	12	.
Cc1ccc(C(=O)NC(=S)N2CCN(c3cc(C)ccc3C)CC2)cc1	49*	3%	38*	?
CCOc1ccc(NC(=O)C2(c3cccs3)CCOCC2)cc1	.	.	.	-18%[46.1 µM]
Cc1ccc2ccccc2c1COC(=O)c1nonc1N	-12	7%	-2	-6%
c1ccc(CSc2ccc(-c3cccs3)nn2)cc1	40*	?	31*	?
CCOC(=O)c1ccc(NC(=O)c2c(NC(=O)CCC(=O)O)sc3c2CCCCC3)cc1	23	?	17*	-13%[46.1 µM]
Cc1[nH]nc(SCC(=O)N2CCCCC2)c1[N+](=O)[O-]	86	-1%[46.1 µM]	23*	5%
CC12C=C(C=CCCc3ccco3)C(C)(C1)[C@H](CCc1ccco1)CC2=O (some centres undefined)	.	29%[14.2 µM]	.	.
CCCCCCOc1ccc(/C=C/C(=O)Nc2sc3c(c2C(=O)OC)CCC3)cc1OC	.	.	.	20%[46.1 µM]
COc1ccc(C(=O)Sc2nncc3ccccc23)cc1	37	-2%[46.1 µM]	20*	-2%[46.1 µM]
O=C(O)c1ccc(N=Nc2c(O)ccc3ncccc23)cc1	65	.	22*	.
COc1ccccc1N1CCN(C(=O)c2c(C)oc3ncn(C)c(=O)c23)CC1	.	.	.	9%[46.1 µM]
COc1ccc(C(=O)/C=C/c2ccccc2C(F)(F)F)cc1	29	-25%	26*	-20%
S=C(c1ccc(-c2ccc(Cl)cc2)o1)N1CCCCC1	95*	?	39*	?
CCN1C(=O)C(C(=O)c2ccccc2)SC1=S (centres undefined)	36	-11%[46.1 µM]	14	.
CC(C)c1ccc(/C=N/NC(=O)CCNC(=O)c2ccccc2)cc1	96*	14%[46.1 µM]	21*	?
COc1cc(N2CCOCC2)ccc1/C=C1\C(=O)NC(=O)N(C2CCCCC2)C1=O	2	17%	-2	-1%
SMILES	Shiga toxin inh	MARV entry inh	CHX counter	LASV entry inh
N/C(=N\OC(=O)c1cc(Cl)ccc1Cl)c1ccncc1	74*	3%[46.1 µM]	27*	?
CCN1CCN(Cc2c(O)ccc3c(=O)c(Oc4ccccc4C(C)C)c(C(F)(F)F)oc23)CC1	.	22%[46.1 µM]	.	22%[46.1 µM]
COC(=O)c1cn[nH]c1NC(=S)Nc1ccc(C)cc1Cl	74*	?	27*	7.3µM*
Cc1ccc2c(COC(=O)c3ccccc3F)cc(=O)oc2c1	128*	-24%[46.1 µM]	27*	?
Nc1c2c(nc3c1CCC3)CCCC2	-5	.	-4	.
Cc1cccnc1NC(=O)c1ccc(S(=O)(=O)N2CCCCCC2)cc1	.	4%	.	0%
NC(C(=O)O)c1nn[nH]n1 (centres undefined)	7	.	4	.
O=C(CCNc1ccc(Cl)cc1)c1cccs1	42*	?	32*	2%
O=C(N/N=C/c1ccco1)c1cc2ccccc2o1	59*	.	42*	.
Cc1ccc(NS(=O)(=O)c2ccc(OCC(=O)NCc3ccncc3)cc2)cc1	-6	?	-1	-26%
NS(=O)(=O)c1ccc(N=Nc2c(O)ccc3ccccc23)cc1	-12	-6%	-2	0%
O=C(COC(=O)c1ccc(Cl)c(S(=O)(=O)NCc2ccccc2)c1)NCC1CCCO1 (centres undefined)	-5	.	-3	.
O=C(NCC1CC1)c1ccc(Nc2nc3ccc(Br)cc3[nH]2)cc1	-38	.	-2	.
O=C(N/N=C/c1coc2ccccc2c1=O)c1ccccc1Br	-3	11%	-2	0%
O=c1c(C=NCCCO)c(-c2ccccc2)[nH]n1-c1nc2ccccc2s1	39*	-5%	28*	-7%
CC(Sc1ncc(C(F)(F)F)cc1Cl)C(=O)NCC1CCCO1 (centres undefined)	19	-8%[46.1 µM]	-1	-21%
c1ccc(-c2noc(-c3ccno3)n2)nc1	48*	.	31*	.
COCc1c(C(=O)N2CCc3ccccc32)oc2ccccc12	70*	?	14	2%[46.1 µM]
CCc1cc2c3c(c1)C1(C(=O)N3C(C)(C)C=C2C)C(C#N)=C(N)Oc2[nH]c(=O)[nH]c(=O)c21 (centres undefined)	-16	?	17	?
Cc1cc(=O)[nH]c(N/N=C/c2ccc(N(C)C)cc2)n1	50*	?	24*	23%[46.1 µM]
CCc1cc2c(=O)n(-c3ccc(Br)cc3)cnc2s1	73	1%[46.1 µM]	16*	8%
CCN(CC)c1ccc(NC(=O)c2cc3ccccc3o2)c(C)c1	59*	0%	26*	-2%
COc1cc(CN(C(=O)c2ccccc2F)C2CCS(=O)(=O)C2)cc(OC)c1OC (centres undefined)	.	15%[46.1 µM]	.	?
Cc1sc(NC(=S)NC(=O)c2ccco2)c(C#N)c1C	27	?	15*	4%[46.1 µM]
CC1(C)N=C(N)N=C(N)N1c1cccc(C#N)c1	.	?	.	2.5µM*
SMILES	Shiga toxin inh	MARV entry inh	CHX counter	LASV entry inh
CCCn1c(N)c(C(=O)CSc2ncc(C(F)(F)F)cc2Cl)c(=O)[nH]c1=O	32	?	-3	3.2µM*
CCn1c(SCc2nc3ccccc3[nH]2)nnc1-c1cnccn1	55*	13%	23*	-12%
CC(C)c1cc2c(c(O)c1O)[C@@]1(C(=O)O)CCCC(C)(C)[C@@H]1CC2	11	.	4	.
CCOc1ncccc1C(=O)OCC(=O)c1ccc(C)c(C)c1	70*	-1%	43*	?
Cn1/c(=N/N=C/c2ccccn2)sc2ccccc21	92*	?	51*	?
Cc1nc2cc(Nc3nnc(-c4ccccc4)c4ccccc34)ccc2n1C	45	-8%	45*	-23%
O=C(CSc1nc2c(c(=O)[nH]1)CN(Cc1ccc(F)cc1)CC2)Nc1cccc(C(F)(F)F)c1	.	?	.	8%[46.1 µM]
Cc1cccc(/C=C/C(=O)c2ccc(NC3=NCCCS3)cc2)c1	24	?	26*	2%
Cc1ccc(CS(=O)(=O)c2ncc(Cl)c(C(=O)Nc3ccc(OC(F)F)cc3)n2)cc1	27	?	17*	?
CC(C)C[C@H](NC(=O)C1OC1C(=O)O)C(=O)NCCCCN=C(N)N (some centres undefined)	.	4.1µM*	.	?
Nc1ccccc1Nc1cc(-c2ccccc2)nn1-c1cccc(Cl)c1	-5	?	-2	-21%
Cc1cccc(CSc2nc3c(cc2C#N)CCC3)c1	-2	4%	-4	16%
CCN(Cc1ccccc1)S(=O)(=O)c1cc(C(=O)OC)n(C)c1	14	.	-1	.
CCc1nn(C(C)C(=O)N2CCN(c3ccc(OC)cc3)CC2)c(=O)c2cc3occc3n12 (centres undefined)	-3	.	2	.
COC(=O)c1ccc(N=NN2CCOCC2)cc1	34*	?	41*	-19%

Screening results as filed in PubChem BioAssay.
